According to PubChem BioAssay (NCI):
Compounds without any hit were thinned out: in the full panel of roughly 83,000, 20% have a hit.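 Testing used 96-well plates and a 48-hour single-concentration exposure. Example: -40 means 40% of the starting cells died.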 The source made the active and inactive calls. The calls were made as follows: active = growth percent below 10; inactive = the rest.

How the values were obtained:
Assay in all cases: NCI-60 one-dose screen, 48 h (100 = growth as untreated, 0 = no growth, -100 = all killed)
HCT-15 colon = tested on: HCT-15 colon
SNB-75 CNS = tested on: SNB-75 CNS
SNB-19 CNS = tested on: SNB-19 CNS
U251 CNS = tested on: U251 CNS
PC-3 prostate = tested on: PC-3 prostate
SK-MEL-5 melanoma = tested on: SK-MEL-5 melanoma
UACC-62 melanoma = tested on: UACC-62 melanoma
LOX IMVI melanoma = tested on: LOX IMVI melanoma
SK-MEL-28 melanoma = tested on: SK-MEL-28 melanoma
SK-MEL-2 melanoma = tested on: SK-MEL-2 melanoma
EKVX NSCLC = tested on: EKVX NSCLC
SN12C renal = tested on: SN12C renal
UO-31 renal = tested on: UO-31 renal
TK-10 renal = tested on: TK-10 renal
ACHN renal = conditions: 10 µM unless noted
A498 renal = tested on: A498 renal
CCRF-CEM leukemia = conditions: 10 µM unless noted
MOLT-4 leukemia = tested on: MOLT-4 leukemia
HT29 colon = tested on: HT29 colon
CAKI-1 renal = conditions: 10 µM unless noted

Measured: growth

CC(=O)/C=C/c1ccc(N(C)Cc2ccc(C(C)(C)C)cc2)cc1
inactive: HCT-15 colon; 10 µM 87.5% | SNB-75 CNS; 10 µM 102% | SNB-19 CNS; 10 µM 110% | U251 CNS; 10 µM 89.8% | PC-3 prostate; 10 µM 77.6% | SK-MEL-5 melanoma; 10 µM 74.7% | UACC-62 melanoma; 10 µM 78.8% | LOX IMVI melanoma; 10 µM 80.1% | SK-MEL-28 melanoma; 10 µM 92.5% | SK-MEL-2 melanoma; 10 µM 99.7% | EKVX NSCLC; 10 µM 106% | SN12C renal; 10 µM 90.6% | UO-31 renal; 10 µM 78.5% | TK-10 renal; 10 µM 115% | ACHN renal 98.4% | A498 renal; 10 µM 87.9% | MOLT-4 leukemia; 10 µM 62.2%
active: HCT-15 colon; 100 µM -36.9% | SNB-75 CNS; 100 µM -59.5% | SNB-19 CNS; 100 µM -31.2% | U251 CNS; 100 µM -100% | PC-3 prostate; 100 µM -26.1% | SK-MEL-5 melanoma; 100 µM -100% | UACC-62 melanoma; 100 µM -57.1% | LOX IMVI melanoma; 100 µM -100% | SK-MEL-28 melanoma; 100 µM -82.3% | SK-MEL-2 melanoma; 100 µM -69.2% | EKVX NSCLC; 100 µM -39.2% | SN12C renal; 100 µM -81.1% | UO-31 renal; 100 µM -100% | TK-10 renal; 100 µM -13.7% | A498 renal; 100 µM -95.6% | CCRF-CEM leukemia -12.1% [100 µM] | MOLT-4 leukemia; 100 µM -38.9%

COc1ccc(C(=O)/C=C/c2ccc(OCc3ccc(Cl)cc3)cc2)cc1OC
inactive: HCT-15 colon; 10 µM 92.9% | HCT-15 colon; 100 µM 34.1% | HT29 colon; 10 µM 87.2% | HT29 colon; 100 µM 35.8% | SNB-75 CNS; 10 µM 96.9% | SNB-19 CNS; 10 µM 105% | U251 CNS; 10 µM 93.2% | PC-3 prostate; 10 µM 97.5% | PC-3 prostate; 100 µM 16.9% | SK-MEL-5 melanoma; 10 µM 92.3% | UACC-62 melanoma; 10 µM 96.1% | UACC-62 melanoma; 100 µM 23.6% | LOX IMVI melanoma; 10 µM 88.8% | LOX IMVI melanoma; 100 µM 22.1% | SK-MEL-28 melanoma; 10 µM 103% | SK-MEL-28 melanoma; 100 µM 55.9% | SK-MEL-2 melanoma; 10 µM 98.3% | SK-MEL-2 melanoma; 100 µM 48.5% | EKVX NSCLC; 10 µM 109% | EKVX NSCLC; 100 µM 29.1% | SN12C renal; 10 µM 107% | SN12C renal; 100 µM 28.5% | UO-31 renal; 10 µM 85.8% | UO-31 renal; 100 µM 41.4% | TK-10 renal; 10 µM 101% | ACHN renal 103% | A498 renal; 10 µM 85.5% | CCRF-CEM leukemia 73.4% [100 µM] | MOLT-4 leukemia; 10 µM 90.4% | MOLT-4 leukemia; 100 µM 62.8%
active: SNB-75 CNS; 100 µM -26.3% | SNB-19 CNS; 100 µM -47.3% | U251 CNS; 100 µM -90.3% | SK-MEL-5 melanoma; 100 µM -10.4% | TK-10 renal; 100 µM 0.092% | A498 renal; 100 µM -33.3%

CN1C(=O)N(C)C2(c3ccccc3)N(CC(=O)Nc3ccccc3O)C(=O)NC12c1ccccc1 (configuration not stated)
inactive: HCT-15 colon; 10 µM unless noted 103% | HT29 colon; 10 µM unless noted 111% | SNB-75 CNS; 10 µM unless noted 74.3% | SNB-19 CNS; 10 µM unless noted 100% | U251 CNS; 10 µM unless noted 105% | PC-3 prostate; 10 µM unless noted 90.3% | SK-MEL-5 melanoma; 10 µM unless noted 101% | UACC-62 melanoma; 10 µM unless noted 91% | LOX IMVI melanoma; 10 µM unless noted 96.8% | SK-MEL-28 melanoma; 10 µM unless noted 123% | SK-MEL-2 melanoma; 10 µM unless noted 111% | EKVX NSCLC; 10 µM unless noted 102% | SN12C renal; 10 µM unless noted 103% | UO-31 renal; 10 µM unless noted 74.6% | TK-10 renal; 10 µM unless noted 93.9% | ACHN renal 102% | CAKI-1 renal 74.1% | A498 renal; 10 µM unless noted 121% | CCRF-CEM leukemia 111%

Cc1ccc(-c2nc3nc(-c4ccccc4)nc(N4CCCNCC4)c3o2)cc1
active: HCT-15 colon; 10 µM unless noted -81.5% | HT29 colon; 10 µM unless noted -86.1% | SNB-75 CNS; 10 µM unless noted -59.8% | U251 CNS; 10 µM unless noted -84.9% | PC-3 prostate; 10 µM unless noted -88.9% | SK-MEL-5 melanoma; 10 µM unless noted -57.3% | UACC-62 melanoma; 10 µM unless noted -81.4% | LOX IMVI melanoma; 10 µM unless noted -89.8% | SK-MEL-28 melanoma; 10 µM unless noted -89.3% | SK-MEL-2 melanoma; 10 µM unless noted -2.85% | SN12C renal; 10 µM unless noted -87.9% | UO-31 renal; 10 µM unless noted -98.1% | TK-10 renal; 10 µM unless noted -60% | ACHN renal -98.9% | CAKI-1 renal -9.04% | CCRF-CEM leukemia -75.8%
inactive: SNB-19 CNS; 10 µM unless noted 25.9% | EKVX NSCLC; 10 µM unless noted 39% | A498 renal; 10 µM unless noted 98.4%

CCCCCCCC/C=C\CCCCCCCCOc1ccccc1CC(=O)NCC[N+]1(C)CCOCC1
inactive: HCT-15 colon; 10 µM unless noted 92.5% | HT29 colon; 10 µM unless noted 44.9% | SNB-75 CNS; 10 µM unless noted 47.7% | SNB-19 CNS; 10 µM unless noted 32.8% | U251 CNS; 10 µM unless noted 12.3% | PC-3 prostate; 10 µM unless noted 21.7% | SK-MEL-5 melanoma; 10 µM unless noted 89.3% | UACC-62 melanoma; 10 µM unless noted 68% | LOX IMVI melanoma; 10 µM unless noted 71.8% | SK-MEL-28 melanoma; 10 µM unless noted 93.8% | SK-MEL-2 melanoma; 10 µM unless noted 90.3% | EKVX NSCLC; 10 µM unless noted 92.1% | SN12C renal; 10 µM unless noted 60.5% | UO-31 renal; 10 µM unless noted 96.2% | ACHN renal 85.5% | CAKI-1 renal 71.6% | A498 renal; 10 µM unless noted 95.2% | CCRF-CEM leukemia 67.5%
active: TK-10 renal; 10 µM unless noted 8.83%
